Screening data as filed in PubChem.
Rows were chosen to be rich in hits. Some 7.5% of all compounds tested hit in one or more screens of this group.
HCMV inh: qHTS Assay for inhibitors of the human cytomegalovirus (HCMV); 4.5% of 410,000 active; HFF cells, HCMV-luciferase reporter, 72 h; stronger effect = lower value; activity change, negative = inhibition, % at 57.5 µM; in the data active means activity change below about -60%; inconclusive means no clear call, values can overlap the other calls; inactive means above about -39%
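Inhibition of viral replication was scored as loss of reporter luminescence in HFFs infected with HCMV-luciferase (MOI 1 PFU/cell) for 72 h; compounds tested at 2 doses, normalized to buffer and Salinomycin controls.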
VACV mCherry inh: qHTS for Stage-Specific Inhibitors of Vaccinia Orthopoxvirus: mCherry Reporter Primary qHTS; Vaccinia virus mCherry reporter infection, fluorescence; Potency, µM (series often up to 36.5 µM), for the others: at the top dose activity change, negative = inhibition, hits mostly inhibitors; 0.63% of 310,000 active; AID 720579, 2013; calls by dose curve; tested in A549 cells; further: potency means the concentration at half of the fitted maximal effect; nearly all actives have a fitted effect of over 35% in size
FBPA Giardia inh: qHTS Assay for Inhibitors of Fructose-1,6-bisphosphate Aldolase from Giardia Lamblia | purified Giardia FBPA | A8B2U2 | AID 2451, 2010 | Potency, µM (titrated, usually from 59.6 µM), without a hit: at the top dose activity, negative = inhibition, usual class: inhibitors | 0.71% of 290,000 active; further: potency means the concentration at half of the fitted maximal effect; nearly all actives have a fitted effect of over 55% in size
Target sequence (A8B2U2 whole entry, looked up): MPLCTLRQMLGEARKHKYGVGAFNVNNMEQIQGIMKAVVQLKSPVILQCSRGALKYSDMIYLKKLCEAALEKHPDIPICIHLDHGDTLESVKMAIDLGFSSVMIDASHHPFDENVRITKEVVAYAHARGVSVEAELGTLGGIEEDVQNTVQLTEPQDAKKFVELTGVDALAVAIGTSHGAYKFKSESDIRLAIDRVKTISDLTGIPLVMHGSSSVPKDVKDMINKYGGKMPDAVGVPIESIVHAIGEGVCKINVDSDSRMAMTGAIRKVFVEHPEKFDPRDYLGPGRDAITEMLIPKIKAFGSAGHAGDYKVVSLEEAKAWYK
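Giardia FBPA (40 nM reagent) was preincubated 10 min at RT with compound (up to 57.5 uM final), then substrate plus GAPDH/TPI/NAD/arsenate coupling system with diaphorase/resazurin was added; resorufin fluorescence (525/598 nm) was read after 20 min.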
FMDV inh: High Throughput Screening for Foot and Mouth Disease Virus Antivirals. AID 1159524, 2015. Potency, µM (doses to about 57.9 µM), inactives show at the highest dose activity change, negative = inhibition, actives largely listed as inhibitors. 1.2% of 410,000 active. FMDV antiviral cell-based qHTS; calls by dose curve; tested in HEK293T cells; further: read-out not given here; potency means the concentration at half of the fitted maximal effect; nearly all actives have a fitted effect of over 45% in size
HCV inhibitor: qHTS Assay for Inhibitors of Hepatitis C Virus (HCV); Huh7.5.1 HCVcc-Cre infection, luciferase reporter, 44 h; Potency, µM (doses to about 41.8 µM), without a hit: top-dose activity change, negative = inhibition, hits mostly inhibitors; 3.4% of 340,000 active; further: potency means the concentration at half of the fitted maximal effect
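HCVcc-Cre virus at an moi near 0.5 was added right after compound to cells cultured 4 h from seeding (1,000 cells/well). Luciferase activity was determined 44 h later, 15 min after substrate addition at RT.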
Vaccinia Venus: qHTS for Stage-Specific Inhibitors of Vaccinia Orthopoxvirus: Venus Reporter Primary qHTS | 0.46% of 330,000 active | Vaccinia virus Venus reporter expression, fluorescence | Potency, µM (doses to about 36.5 µM), without a hit: at the top dose activity change, negative = inhibition, actives largely listed as inhibitors | AID 720580, 2013; calls by dose curve; tested in A549 cells; further: potency means the concentration at half of the fitted maximal effect; nearly all actives have a fitted effect of over 30% in size
Numbers without * were called inactive; i = inactive; ? = inconclusive; / = no result shown; ! = not confirmed by another sample; [ ] = another dose, or the depositor's remark. Unless noted, the call rests on the fitted dose curve; in most records, active means well fitted curve in the direction sought with a large enough effect; inconclusive means small, poorly fitted or top-dose-only effect, or another doubt; inactive means no such curve, though single readings can be large; an effect the other way counts as inactive or inconclusive. On the % scale 0 is the no-effect control and ±100 the full control effect.

SMILES | HCMV inh | VACV mCherry inh | FBPA Giardia inh | FMDV inh | HCV inhibitor | Vaccinia Venus
O=C(Nc1nccs1)[C@@H]1CC=C[C@@H]2CCN(C3CC3)C(=O)[C@@H]21 | / | i | / | / | / | -8%
CCN(CC)C1Oc2cc3c(cc2C(c2cc(OC)c(O)c(OC)c2)C1C)OCO3 (centres undefined) | 62 | ? | / | -16% | -23% | -28%
Cc1csc(-c2cc(C(=O)NCc3ccc(F)cc3)n[nH]2)c1 | -64* | -7% | / | 12% | / | 3%
C=CCc1ccc(OC)cc1 | 2 | 2.2µM*! | 0% | -28% | -14% | 4µM*!
OCCN1CCOCCN(CCO)CCOCC1 | -92* | / | -8% | -18% | -2% | -16%
Cc1cccc(NC(=S)/N=C(\N)Nc2nc(C)c3ccccc3n2)c1 | ? | ? | 11% | -9% | 4µM* | -20%
O=C1NC(=O)/C(=C/c2ccc(-c3cccc([N+](=O)[O-])c3)o2)S1 | -33 | -19% | ? | -13% | 16% | -15%
CCCC(=O)N1CC2(CCN(C(C)=O)CC2)c2c(n(C)c3cc(OC)ccc23)[C@H]1CO | 12 | / | / | / | / | /
C=CCOC(=O)NC(CC(=Nc1ccc(OC)cc1)C(=O)OC)c1ccccc1 (centres undefined) | / | / | -4% | / | / | /
Cc1ccc2c(c1C)-c1c(ccc(C)c1C)C(=O)C2=O | -96* | ? | / | 28µM* | 11µM* | 10µM*
Cc1cc2c(n1-c1ccc(C(=O)NCCc3ccc(Cl)cc3)cc1)CCC(C)C2 (centres undefined) | -28 | -7% | / | -23% | / | -4%
CCCC(C)NC(=S)NC(=O)c1cc(S(=O)(=O)N2CCOCC2)ccc1C (centres undefined) | -70* | -11% | ? | ? | ? | -23%
O=C(NCCc1cccs1)c1ccc(Cn2c(SCc3ccccc3)nc3cccnc32)cc1 | 16 | i | / | -8% | / | -9%
Nc1nc(NCc2cccc(Cl)c2)c2[nH]cnc2n1 | / | -19% | / | / | / | -18%
O=c1ccnc2n1COCS2 | -100* | / | 6% | -4% | 22% | /
COc1ccc(/C=C/c2c(-c3ccc(OC)cc3)sc3cc(OC)c(OC)cc23)cc1 | -10 | -5% | / | -30% | 2.5µM* | 0%
Cc1ccc2c(c1)N(C)/C(=C/c1cccc[n+]1C)S2 | -98* | i | -1% | -22% | ? | ?
O=C(CN1CCCCC1)Nc1ccc(C(F)(F)F)cc1Cl | -70* | i | 0% | 7% | 6% | -18%
Cc1cc(C(=O)CSc2nncs2)c(C)n1-c1ccc2c(c1)OCO2 | -69* | -7% | -17% | / | ? | -22%
CCC[C@H]1[C@@H](NS(=O)(=O)c2ccccc2)CC[C@@]23CCCN2C(=O)CCC[C@@H]13 | -10 | / | / | / | / | /
COc1ccc(CCNC(=O)C2CCC(=O)N2CCc2ccccc2)cc1OC (centres undefined) | -33 | / | 2% | -17% | 13% | /
CCc1nc2ccc(C(=O)Nc3ccc4c(c3)OCC(=O)N4)cn2c1N(CC)Cc1cccc(Br)c1 | 4 | -7% | / | ? | / | ?
COc1ccc(Cl)cc1NC(=O)CN(C)C1CCCCC1 | -32 | i | -2% | -27% | ? | -26%
COc1ccc(OC(=O)C(C)N2C(=O)c3ccccc3C2=O)cc1 (centres undefined) | 7 | -13% | -1% | 5% | -1% | -2%
CC(C)(C)OC(=O)N1CCc2onc(-c3ccc(N)cc3)c2C1=O | 17 | i | / | -3% | / | -9%
